The text below walks through data of publication PMC4081100, “A DNA-binding-site landscape and regulatory network analysis for NAC transcription factors in Arabidopsis thaliana”.

Holding throughout (experiment): universal protein binding microarray (PBM); transcription factors of Arabidopsis thaliana; high values mean tight binding
What all share (conditions): protein: recombinant; tags: GST; chain copies: 2; dsDNA, one strand shown

Assay [1] concerns the target T1, GST-ANAC092(1-176) (Arabidopsis thaliana, UniProt Q9FKA0 1-176).
T1 sequence: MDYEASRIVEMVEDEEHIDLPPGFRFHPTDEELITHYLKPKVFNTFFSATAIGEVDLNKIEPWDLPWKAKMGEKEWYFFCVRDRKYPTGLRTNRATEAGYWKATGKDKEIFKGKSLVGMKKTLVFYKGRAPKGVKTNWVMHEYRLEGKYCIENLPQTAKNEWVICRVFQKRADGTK
An outline of the steps: (§1)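 Cells were induced to make GST-tagged NAC-domain, full-length or DNA-binding-domain proteins, and zinc acetate was added for zinc-finger proteins. These proteins were purified on glutathione–Sepharose 4B, quantified by A280 or anti-GST western blot, and applied in duplicate at 200 to 500 nM final to custom all-10-mer Agilent 4 × 180K arrays that primer extension had made double-stranded. Binding is given as the normalised enrichment score (E-score) for scored gapped and ungapped 8-mers.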

Assay [2] has as its target T2, GST-ANAC019 NAC domain (Arabidopsis thaliana, UniProt Q9C932 14-162).
T2 sequence: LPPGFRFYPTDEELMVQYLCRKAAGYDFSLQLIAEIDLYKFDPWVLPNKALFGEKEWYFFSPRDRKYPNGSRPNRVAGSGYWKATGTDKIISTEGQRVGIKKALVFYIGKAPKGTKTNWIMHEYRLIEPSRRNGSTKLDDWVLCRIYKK
In short, it runs like this:
as §1

Assay [3] deals with T3, GST-ANAC055(1-171) (Arabidopsis thaliana, UniProt Q9LDY8 1-171).
T3 sequence: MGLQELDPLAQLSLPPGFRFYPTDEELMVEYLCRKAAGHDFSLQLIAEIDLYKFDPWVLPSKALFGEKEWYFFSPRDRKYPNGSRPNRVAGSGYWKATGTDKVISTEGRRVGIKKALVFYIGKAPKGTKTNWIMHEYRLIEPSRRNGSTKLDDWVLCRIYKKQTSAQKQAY
In short, it runs like this: as §1

Assay [4] concerns the target T4, GST-ATAF1 NAC domain (Arabidopsis thaliana, UniProt Q39013 7-158).
T4 sequence: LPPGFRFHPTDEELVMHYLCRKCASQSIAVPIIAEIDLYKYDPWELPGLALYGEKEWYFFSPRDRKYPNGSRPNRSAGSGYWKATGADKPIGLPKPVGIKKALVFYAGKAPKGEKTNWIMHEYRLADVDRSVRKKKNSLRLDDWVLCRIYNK
In short, it runs like this: as §1

Assay [5] has as its target T5, GST-ANAC092(1-285) full length (Arabidopsis thaliana, UniProt Q9FKA0 1-285).
T5 sequence: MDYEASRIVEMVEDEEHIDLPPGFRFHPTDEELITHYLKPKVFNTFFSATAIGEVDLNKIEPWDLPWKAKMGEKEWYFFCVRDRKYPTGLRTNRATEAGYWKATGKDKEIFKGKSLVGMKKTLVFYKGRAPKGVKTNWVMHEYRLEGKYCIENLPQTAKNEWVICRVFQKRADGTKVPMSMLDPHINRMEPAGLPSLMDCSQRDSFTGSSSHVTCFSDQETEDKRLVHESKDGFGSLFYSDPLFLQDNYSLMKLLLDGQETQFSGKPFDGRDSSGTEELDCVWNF
An outline of the steps: as §1

The target in assay [6] is T6, GST-NAP(1-166) (Arabidopsis thaliana, UniProt O49255 1-166).
T6 sequence: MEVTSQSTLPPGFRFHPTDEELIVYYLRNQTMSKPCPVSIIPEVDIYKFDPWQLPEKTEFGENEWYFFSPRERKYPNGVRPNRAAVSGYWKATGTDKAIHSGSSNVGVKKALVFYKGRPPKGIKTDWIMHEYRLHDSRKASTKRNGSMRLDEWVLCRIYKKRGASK
An outline of the steps: as §1

The target of assay [7] is T7, GST-NST2(1-184) (Arabidopsis thaliana, UniProt Q9M274 1-184).
T7 sequence: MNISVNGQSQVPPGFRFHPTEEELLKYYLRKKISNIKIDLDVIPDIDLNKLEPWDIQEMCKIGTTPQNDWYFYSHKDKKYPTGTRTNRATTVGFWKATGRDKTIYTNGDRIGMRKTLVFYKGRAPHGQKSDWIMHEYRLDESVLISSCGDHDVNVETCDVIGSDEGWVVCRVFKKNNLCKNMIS
An outline of the steps: as §1

The target of assay [8] is T8, GST-SND1(1-203) (Arabidopsis thaliana, UniProt Q9LPI7 1-203).
T8 sequence: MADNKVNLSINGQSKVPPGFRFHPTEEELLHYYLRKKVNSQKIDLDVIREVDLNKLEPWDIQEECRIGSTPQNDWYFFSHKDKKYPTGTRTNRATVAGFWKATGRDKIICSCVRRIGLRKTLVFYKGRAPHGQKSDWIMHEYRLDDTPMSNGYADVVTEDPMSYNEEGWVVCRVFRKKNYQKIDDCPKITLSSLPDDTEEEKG
In short, it runs like this: as §1

For assay [9], the target named is T9, GST-VND3 NAC domain (Arabidopsis thaliana, UniProt Q9FH59 12-162).
T9 sequence: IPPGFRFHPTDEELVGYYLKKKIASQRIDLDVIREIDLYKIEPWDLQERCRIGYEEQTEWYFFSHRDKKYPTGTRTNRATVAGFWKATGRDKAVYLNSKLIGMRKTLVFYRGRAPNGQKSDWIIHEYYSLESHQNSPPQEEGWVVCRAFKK
In short, it runs like this:
as §1

Assay [10] has as its target T10, GST-VND7 NAC domain (Arabidopsis thaliana, UniProt Q9C8W9 9-158).
T10 sequence: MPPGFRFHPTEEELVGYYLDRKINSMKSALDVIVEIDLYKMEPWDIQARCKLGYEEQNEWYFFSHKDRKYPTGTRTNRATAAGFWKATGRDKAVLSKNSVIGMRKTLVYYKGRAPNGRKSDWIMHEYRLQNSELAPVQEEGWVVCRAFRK
In short, it runs like this:
as §1

With CACGCTTC, the binding signal in assay [1] worked out at 0.37 E-score; in assay [2] it was 0.184 E-score; in [3] it was 0.165 E-score; in assay [4], 0.212 E-score; in assay [5], 0.437 E-score; in assay [6], 0.109 E-score. The binding signal in assay [7] was 0.188 E-score; in assay [8] it was 0.232 E-score; in [9], 0.111 E-score; in assay [10], 0.127 E-score.

As for ACGCAATC, the binding signal in [1] amounted to 0.48 E-score; in assay [2], 0.285 E-score; in [3] it was 0.343 E-score; in assay [4], 0.298 E-score; in [5], 0.485 E-score; in [6] it was 0.386 E-score. The binding signal in assay [7] was 0.384 E-score; in [8] it was 0.474 E-score; in [9], 0.355 E-score; in assay [10], 0.38 E-score.

For the sequence CACGCATC, the binding signal in assay [1] is 0.396 E-score; in assay [2], 0.334 E-score; in assay [3], 0.291 E-score; in assay [4] it was 0.235 E-score; in assay [5], 0.44 E-score; in [6] it was 0.309 E-score. Also, the binding signal came to 0.125 E-score in assay [7], 0.296 E-score in [8], 0.239 E-score in [9] and 0.232 E-score in assay [10].

Turning to AGTTACGC, the binding signal in [1] was found to be 0.273 E-score; in assay [2], 0.134 E-score; in assay [3] it was 0.0766 E-score; in assay [4] it was 0.124 E-score; in assay [5], 0.275 E-score; in [6] it was 0.115 E-score. Also, the binding signal is 0.245 E-score in assay [7], 0.412 E-score in [8], 0.103 E-score in assay [9] and 0.0942 E-score in [10].

In the case of CACGTCAC, the binding signal was 0.445 E-score in assay [1]; 0.4 E-score in assay [2]; 0.396 E-score in [3]; 0.374 E-score in assay [4]; 0.464 E-score in assay [5]; 0.344 E-score in assay [6]. Besides, the binding signal in assay [7] came out at 0.217 E-score; in [8] it was 0.328 E-score; in assay [9] it was 0.362 E-score; in assay [10] it was 0.395 E-score.

For ATGTCGTG, the binding signal in [1] came out at 0.267 E-score; in [2], 0.419 E-score; in assay [3], 0.371 E-score; in assay [4], 0.289 E-score; in [5], 0.336 E-score; in assay [6], 0.2 E-score. In addition, the binding signal in assay [7] was determined as 0.0589 E-score; in [8], 0.118 E-score; in assay [9] it was 0.362 E-score; in assay [10], 0.37 E-score.

Take GATGCGTA: the binding signal in assay [1] was determined as 0.368 E-score; in assay [2] it was 0.216 E-score; in [3], 0.227 E-score; in [4] it was 0.239 E-score; in [5], 0.416 E-score; in assay [6] it was 0.182 E-score. Also, the binding signal is 0.185 E-score in assay [7], 0.415 E-score in assay [8], 0.267 E-score in assay [9] and 0.186 E-score in [10].

On to AGCGTGTC, for which the binding signal in assay [1] was determined as 0.398 E-score; in [2] it was 0.206 E-score; in assay [3] it was 0.174 E-score; in assay [4] it was 0.165 E-score; in assay [5], 0.432 E-score; in [6], 0.0924 E-score. The binding signal is 0.107 E-score in assay [7], 0.131 E-score in assay [8], 0.156 E-score in [9] and 0.208 E-score in assay [10].
